# mHTT-CaM PPI inh = mHTT-calmodulin interaction abrogation | P42858 | 190,000 tested, 3.6% active | AlphaScreen His-mHTT/GST-CaM binding, luminescence | inhibition, % at 15 µM;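 note: 0% = both proteins with DMSO and 100% = one protein alone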
# Pf apPOL block = Pf-apPOL DNA polymerase inhibition; Recombinant Pf-apPOL, molecular beacon fluorescence, 1.5 h; 210,000 tested, 0.25% active; inhibition, % at 10 µM; AID 1794808
# Active calls of the source: *; x = no result given; ! = a repeat was not active. Rows were chosen to be rich in hits. Some 3.6% of all compounds tested hit in one or more screens of this group. Cut-off read from the data, not from the text of the source: active = inhibition above about 50%; inactive = the rest.
SMILES,mHTT-CaM PPI inh,Pf apPOL block
CC(C)(C)c1ccc(/C=C2\C(=O)Nc3ccc(Cl)cc32)cc1,60*,-22
Cc1ccc2c(C(=O)NCc3ccccc3C)cc(NC(=O)C(C)C)cc2n1,54*,3
Cc1nn(-c2ccccc2)c(C)c1C(=O)NCc1ccccn1,-1,-5
O=C1CSC(c2cn(-c3ccccc3)nc2-c2ccccc2)N1Cc1cccnc1 (centres undefined),30,-4
Cc1ccc(COCc2nn(C)c3c2CN(S(=O)(=O)c2ccc(F)c(C)c2)CC3)cc1,18,-3
COc1ccc(CCNC(=O)N2CCC(c3nnc(C4CC4)s3)CC2)cc1,-7,-11
COc1ccccc1CNC(=O)c1ccc(N(Cc2ccc(C)cc2)S(C)(=O)=O)cc1,14,2
Cc1c(C(=O)NCc2cccnc2)sc2ncn(CC(=O)N3CC(C)CC(C)C3)c(=O)c12 (centres undefined),1,-5
Cc1ccc(C)c(NC(=O)CN2CCc3ccccc3C2C(=O)N2CCC(C)CC2)c1 (centres undefined),12,-6
Cc1ccc(C(=O)Nc2c3c(nn2C(C)(C)C)CSC3)cc1[N+](=O)[O-],29,4
O=C(NCc1cccc(C(F)(F)F)c1)C1CCN(c2cc(N3CCOCC3)ncn2)CC1,-8,-5
CCOC(=O)c1ccc(NC(=O)CN2CCN(c3ccc(OC)cc3)C2=O)cc1,-7,-1
CSc1ncccc1C(=O)N1CCC(c2nc(C(=O)N3CCOCC3)c(C)o2)CC1,-3,-4
COC(=O)C1C2C=CC3(CN(c4cccc(C)c4)C(=O)C13)O2 (centres undefined),66*,-3
O=C(NCCCN1CCCC1)c1cc2n(n1)CCCN(Cc1ccc(F)cc1)C2=O,9,3
O=C1/C(=C/c2ccc([N+](=O)[O-])cc2)Sc2ccccc21,11,89*
O=C1CSC(c2cn(-c3ccccc3)nc2-c2ccc(Cl)cc2)N1Cc1ccco1 (centres undefined),90*,-6
COc1ccccc1CNc1ccc2c(c1)ncn2C1CCCCC1,55*,-4
COc1ccc2[nH]cc(CCN3CC(C(=O)Nc4cccc(C)c4C)CC3=O)c2c1 (centres undefined),15,2
CCOC(=O)C1CCc2sc(NC(=O)c3n[nH]c4ccccc34)nc21 (centres undefined),98*,9
COc1ccc(CN2CCc3nc(Nc4ccc(F)cc4F)ncc3C2)c(OC)c1OC,53*,-5
COc1cc(C(CCN2CCCCC2)c2c(OC)cc(OC)c3c(-c4ccccc4)cc(=O)oc23)cc(OC)c1OC (centres undefined),67*,-16
CC(C)S(=O)(=O)c1ccc(CC(=O)NCC(O)c2ccc(C(F)(F)F)cc2)cc1 (centres undefined),-4,-5
O=C1C2N=NN(c3cccc(F)c3)C2C(=O)N1c1ccc(F)cc1 (centres undefined),-11,2
O=C(Nc1c2c(nn1-c1cccc(Cl)c1)CS(=O)C2)C1CCCCC1 (centres undefined),4,-4
SMILES,mHTT-CaM PPI inh,Pf apPOL block
CCOc1ccc(-c2nc3s/c(=C\c4cc(Br)ccc4OC)c(=O)n3n2)cc1,-8,55*
O=C1C(=Cc2cccs2)Oc2cc(O)ccc21,0,0
COc1ccccc1N(C)c1cc2c(c3c1ccn3C)C1CCC2O1 (centres undefined),67*,-2
O=C(C[n+]1ccc(/C=C/c2ccccc2)cc1)c1ccc(Br)cc1,27,0
CCOc1ccc(N=c2scc(-c3ccc(S(=O)(=O)N4CCCC4)cc3)n2CC)cc1,4,-3
O=C(Nc1ccc(Cl)c(Cl)c1)c1ccc(F)c(S(=O)(=O)NCc2ccco2)c1,64*,-4
Cc1c(C)c2cc3c(-c4ccc(Cl)cc4)coc3cc2oc1=O,-1,91*
COc1cc(C2CC(c3ccc(Cl)cc3)Nc3nnnn32)cc(OC)c1OC (centres undefined),25,-8
COc1cccc(NC(=O)C(=O)NCc2ccc(F)cc2)c1,-5,-17
Cc1ccc(C(=O)NC2CC2)c(C2CCN(Cc3ccc(F)cc3)CC2)n1,-3,5
O=C(CSC1CCCC1)Nc1cccc(-c2ccc(N3CCOCC3)nn2)c1,3,-16
CN(CC1(C)CCOCC1)C(=O)COc1ccc(F)c(F)c1,-4,0
O=C(c1ccccc1F)N1CCN(C2=NN=C(c3ccccc3)CS2)CC1,92*,-7
O=C(Cc1cccs1)N1CCCC(c2ccnc(Nc3cccc(F)c3)n2)C1 (centres undefined),75*,-6
O=C(Cc1c(F)cccc1Cl)Nc1nnc(-c2ccsc2)o1,57*,8
CCc1cc(-c2[nH]ncc2-c2ccc([N+](=O)[O-])cc2)c(O)cc1OC,95*,6
O=C(C1CCCN(S(=O)(=O)c2ccc(Br)s2)C1)N1CCCC1 (centres undefined),-7,4
Oc1c(C(Nc2cccc(Cl)c2)c2ccncc2)ccc2cccnc12 (centres undefined),100*,-10
Cc1cccc(NC(=O)c2cccnc2N(C)C)c1,0,0
COc1ccccc1CNC(=O)c1nc(-c2ccc(C)cc2)n2c1CCCCC2,61*,-1
O=C(c1ccc(OCC2CCCN(C(=O)C3CCCCC3)C2)cc1)N1CCCCC1 (centres undefined),16,-5
Cc1ccc(NC(=O)C2CC(=O)N(CCc3c[nH]c4ccc(F)cc34)C2)c(C)c1 (centres undefined),8,-2
CCc1ccc(NC(=O)N2CCn3cccc3C2Cc2ccccc2)cc1 (centres undefined),18,-2
CC(C)CCNC(=O)N1CC2CCCN2c2ccccc21 (centres undefined),56*,-3
CC(=CCOc1ccc2ccc(=O)oc2c1)CC1C=C(C)C(=O)O1 (centres undefined),x,-2
O=C(Nc1nc(-c2ccccn2)cs1)c1cc(-c2ccco2)on1,100*,-213
c1ccc(C2Oc3ccccc3C3CC(c4cccs4)=NN32)cc1 (centres undefined),35,5
Cc1ccc2cccc(SCc3ccc([N+](=O)[O-])cc3)c2n1,3,-1
